# In PubChem BioAssay:
# Calls of active or inactive are those of the source.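 How the source made its calls: active means RAM network inhibition above 8.4% in each of two replicates, 3 SD over the compound average; inconclusive means above 8.4% inhibition in only one replicate; inactive means 8.4% inhibition or less in each replicate.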
# Test: RAM signaling pathway blockade in yeast – S. cerevisiae, Pdr1DBD-CYC8 efflux-inhibited sensitized strain, primary screen (AID 1298);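 further: 0% = DMSO untreated cells without growth and 100% = 10 µM 1-NA-PP1 full growth; higher means more yeast growth rescued from 5-FOA killing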
# Details: S. cerevisiae cbk1-as DSE1-URA3 strain, 5-FOA growth OD615, 2 d; at 50 µM; stronger effect = higher value
row,Compound,RAM network inhibition
1,O=C(NCC1CCCO1)C1CC(=O)N(c2ccc(F)c(Cl)c2)C1 (stereo unspecified),5.33% (inactive)
2,Oc1cnn(-c2ccccc2)c1,-0.83% (inactive)
3,Cc1c(NC(=O)c2ccc(F)cc2)c(=O)n(-c2ccccc2)n1C,1.21% (inactive)
4,COC(=O)C1=CN(C(C)C)C=C(C(=O)OC)C1c1cccc(OC)c1,5.46% (inactive)
5,O=C(CSc1nnc(-c2ccccc2Cl)o1)N1CCCCC1,0.36% (inactive)
6,CC1Cc2nc(SCC(=O)Nc3nccs3)n(Cc3ccccc3)c(=O)c2S1 (stereo unspecified),3.83% (inactive)
7,COc1ccc(Cn2nnc3c(=O)[nH]c(C(=O)NCCc4ccc(F)cc4)nc32)cc1OC,0.97% (inactive)
8,CCOC(=O)c1c(C)n(C)c2ccc(OCC(O)CN3CCN(C)CC3)cc12 (stereo unspecified),-0.99% (inactive)
9,C=CCn1c(O)c(C2=c3ccccc3=NC2=O)sc1=Nc1ccc(O)cc1,2.7% (inactive)
10,Cc1ccc(-c2cc(C(F)(F)F)n3ncc(C(=O)NCc4ccco4)c3n2)cc1,3.41% (inactive)
11,CSc1ccc(C2C(C#N)=C(N)N(c3ccccc3)C3=C2C(=O)CCC3)cc1 (stereo unspecified),2.23% (inactive)
12,Cc1ccn2cc(CCNC(=O)c3ccc(Br)o3)nc2c1,4.83% (inactive)
13,COc1cccc(N2CCN(c3ncnc4c3cnn4-c3ccc(C)cc3C)CC2)c1,8.39% (inactive)
14,COc1cc(CO)cc(Br)c1OCC(=O)O,-1.46% (inactive)
15,COc1ccc(Cc2nnc(SC)[nH]c2=O)cc1OC,1.41% (inactive)
16,COc1ccccc1CNC(=O)C1CCN(S(=O)(=O)c2cccc3cccnc23)CC1,-0.93% (inactive)
